Assay in all cases: NCI-60 one-dose screen, 48 h (100 = growth as untreated, 0 = no growth, -100 = all killed)
Holding throughout (conditions): 10 µM

Test [1] deals with HCT-15 colon.
For test [2], the system named is HT29 colon.
For test [3], the system named is SNB-75 CNS.
Test [4] deals with SNB-19 CNS.
Test [5] has as its system U251 CNS.
Test [6] deals with PC-3 prostate.
Test [7] deals with SK-MEL-5 melanoma.
For test [8], the system named is UACC-62 melanoma.
Test [9] relates to LOX IMVI melanoma.
In test [10] the test system is SK-MEL-28 melanoma.
For test [11], the system named is SK-MEL-2 melanoma.
Test [12] relates to EKVX NSCLC.
Test [13] concerns SN12C renal.
Test [14] relates to UO-31 renal.
In test [15] the test system is TK-10 renal.
The test system of test [16] is ACHN renal.
Test [17] deals with CAKI-1 renal.
In test [18] the test system is A498 renal.
The subject of test [19] is CCRF-CEM leukemia.
Test [20] relates to MOLT-4 leukemia.

Compounds without any hit were thinned out: in the full panel of roughly 83,000, 20% have a hit.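 The test compound was applied at a single concentration to cells in 96-well plates for 48 hours, and percent growth was recorded.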 Values without a mark were called inactive. Calls of active or inactive are those of the source. How the source made its calls: active means growth percent below 10; inactive means the rest.

Take `Nc1n[nH]c2cccc(C#Cc3cccc(NC(=O)Nc4cc(C(F)(F)F)cc(C(F)(F)F)c4)c3)c12`: the growth was -81.8% (active) in [1]; -49.7% (active) in [2]; -0.721% (active) in test [3]; -19.7% (active) in test [4]; -78.5% (active) in test [5]; -4.77% (active) in [6]. Besides, the growth in test [7] is -100% (active); in test [8], -90.9% (active); in test [9] it was -100% (active); in test [10] it was -88.5% (active); in test [11], -96.8% (active); in test [12] it was -30.3% (active). Besides, the growth in test [13] is -85.9% (active); in test [14], -52.5% (active); in [15] it was -3.32% (active); in test [16] it was -25.4% (active); in [17], -15.6% (active); in [18], -17.4% (active). In addition, the growth in test [19] was -1.88% (active); in test [20], -1.46% (active).
On to `O=C(CNc1nc(-c2ccccc2)cs1)Nc1ccc([N+](=O)[O-])cc1`, for which the growth was -23.5% (active) in test [1]; -44.9% (active) in [2]; 87.6% in [3]; 38.3% in test [4]; 9.22% (active) in test [5]; 33.7% in [6]. The growth is -69.3% (active) in test [7]; 9.93% (active) in [8]; -19.5% (active) in test [9]; -6.86% (active) in test [10]; 31.1% in test [11]; 9.52% (active) in test [12]. Moreover, the growth is 16.9% in test [13]; -74.3% (active) in test [14]; -58% (active) in test [15]; -15.8% (active) in test [16]; 7.15% (active) in test [17]; 109% in test [18]. The values for the growth in test [19] and in test [20] were 14.3% and 15.7%, respectively.
As to `N#Cc1ccc(-c2nn(-c3ccc(C(=O)O)cc3)cc2CNc2cc(Cl)cc(C(F)(F)F)c2)cc1`, the growth in test [1] was 7.93% (active); in [2], 18.8%; in test [3], 31%; in test [4] it was 20.9%; in [5] it was 18.5%; in test [6] it was 14.1%. Further, the growth in test [7] was -64.1% (active); in test [8], -48.8% (active); in [9] it was -24% (active); in test [10] it was 12.2%; in test [11] it was 8.11% (active); in test [12] it was 22.8%. The growth in [13] is 18.4%; in test [14], 25%; in test [15], 63.5%; in test [16], 17.3%; in test [17] it was 20.8%; in test [18], 39.8%. Also, the figures for the growth in test [19] and in test [20] were 5.2% (active) and 6.25% (active), respectively.
As to `O=C(N/C(=C1/OCCN1Cc1ccccc1)[P+](c1ccccc1)(c1ccccc1)c1ccccc1)c1ccccc1`, the growth in [1] was 77.8%; in test [2], 14.6%; in test [3], 26.9%; in [4], 10.4%; in test [5], 14.3%; in test [6], 22.5%. The growth is -100% (active) in test [7]; -36.4% (active) in [8]; 6.07% (active) in test [9]; 22.8% in test [10]; -27.6% (active) in [11]; 14.6% in test [12]. Besides, the growth in [13] is 7.37% (active); in [14] it was 83.1%; in test [15] it was 26.1%; in test [16], 82.6%; in test [17], 79.5%; in [18], 83%. Moreover, the growth was 13.3% in test [19] and 20.6% in test [20].
On to `COc1cccc2nc(Nc3ccc(F)c(NC(=O)c4ccc(CN5CCN(C)CC5)c(C(F)(F)F)c4)c3)ccc12`, for which the growth was -83% (active) in [1]; -30.2% (active) in test [2]; -3.82% (active) in test [3]; -49.2% (active) in [4]; -42.7% (active) in test [5]; -8.36% (active) in test [6]. Moreover, the growth in [7] was -94.9% (active); in [8] it was -82.1% (active); in test [9] it was -100% (active); in test [10] it was -84% (active); in test [11], 14.6%; in test [12] it was 13%. Besides, the growth in [13] is 26.8%; in [14], 5.08% (active); in test [15], 50.3%; in test [16] it was 0.664% (active); in [17], -2.36% (active); in test [18], 77%. In addition, the growth is -3% (active) in test [19] and -16.5% (active) in [20].
As to `CC[C@]12C=CCN3CC[C@@]4(c5cc(C#CCNc6ccc(C)c(Nc7nccc(-c8cccnc8)n7)c6)c(OC)cc5N(C)[C@H]4[C@@](O)(C(=O)OC)[C@@H]1OC(C)=O)C32` (stereo not given in full), the growth in [1] was 25.9%; in test [2] it was 25.8%; in test [3], 77.7%; in [4], 48.1%; in [5], 40.8%; in test [6] it was 37.5%. Besides, the growth in test [7] is 32.1%; in test [8] it was 69.4%; in [9] it was 38.6%; in test [10] it was 37.5%; in test [11] it was 61.7%; in test [12], 55.9%. In addition, the growth is 45.3% in test [13]; 46.9% in [14]; 88% in [15]; 51.4% in test [16]; 40.4% in [17]; 68.1% in test [18]. Besides, the growth in test [19] was 18.8%; in [20], 37.9%.
As for `C/C(=N\N=C\c1ccc(Cl)c([N+](=O)[O-])c1)c1ccc2c(c1)Nc1ccccc1S2`, the growth in test [1] is 50.8%; in test [2] it was 35.5%; in [3], 109%; in test [4], 31.2%; in test [5] it was -35% (active); in test [6] it was 13.5%. Moreover, the growth in test [7] is 38.8%; in test [8], 38.8%; in test [9], 37.2%; in test [10], 60.9%; in test [11], 69.4%; in [12], 48%. Also, the growth in [13] was 37.2%; in [14] it was 76.9%; in test [15], 77%; in test [16] it was 45.6%; in test [17] it was 60.3%; in test [18], 91.8%. Besides, the growth in test [19] is 56.4%; in test [20], 40.3%.
For the compound `Nc1nc(Nc2ccccc2)nn1Cc1c(Cl)cccc1Cl`, the growth in test [1] was 37.5%; in test [2], 54.4%; in [3], 67.5%; in test [4] it was 58%; in test [5], 53.8%; in test [6] it was 27.4%. Besides, the growth in [7] was 23.5%; in test [8], 33.5%; in [9], 16.3%; in [10], 55.5%; in test [11] it was 49.2%; in test [12], 20.2%. Besides, the growth was 44.5% in [13]; 11.8% in test [14]; 53.8% in test [15]; 13.9% in test [16]; 27.9% in [17]; -3.12% (active) in test [18]. Also, the growth in test [19] is 26.5%; in test [20] it was 18.6%.
